# Assay results published in the supplement of paper PMC12636033.
# ± gives the standard deviation of the averaged measurements. In all, about 33,000 sequences were measured (“E-score (rank enrichment, -0.5 to 0.5)”: median about -0.0043, highest 2% from about 0.24 on). This is one part of a sample in which the highest values are shown more often than they occur.
# Test system: 2Sp-muMax20 (muMax20 with two 2,6-bis(methyl)pyridine Cys staples)
# Experiment: PBM 8-mer E-score (E-score (rank enrichment, -0.5 to 0.5)); higher = stronger preferential binding
# Description: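 Protein binding microarray (universal PBM chip covering all 10-mers in fixed probe flanks) with chemically synthesized human Max(13-93) bHLH-LZ analogs (not full-length Max) bearing noncanonical residues (hArg, Tha, Aib, Nle at 65) and aromatic Cys staples. Read-out per 8-mer (and its reverse complement): E-score (rank-based enrichment, -0.5 to 0.5) and Z-score of median probe intensity.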
row,Sequence,PBM 8-mer E-score
1,ACTATATG,0.196 ± 0.0091
2,ACCAAACC,0.0152 ± 0.034
3,ACATAATA,0.262 ± 0.075
4,ATCAACTC,0.0114 ± 0.058
5,ACGCGAAT,0.0678 ± 0.068
6,AAAAATTA,0.116 ± 0.052
7,TACAGGTA,0.0603 ± 0.031
8,AGGTAGAG,-0.122 ± 0.024
9,TATTAATA,0.274 ± 0.1
10,AATTATTG,0.196 ± 0.015
11,ACCACATC,-0.0798 ± 0.011
12,ACGTGGAT,0.2668 ± 0.0015
13,GACTCTAC,-0.0372 ± 0.069
14,AAAATAGA,0.242 ± 0.0042
15,ATAGTATA,0.11 ± 0.035
16,AAACAATT,0.252 ± 0.046
17,AATGCGCA,0.229 ± 0.021
18,CCAATCCA,0.00702 ± 0.16
19,CACCCACC,0.0762 ± 0.08
20,ACATACAT,0.252 ± 0.054
21,CGACGTGA,0.063 ± 0.051
22,CCCGCCCG,0.16 ± 0.065
23,CTGTGATA,-0.0212 ± 0.031
24,AAACGCGT,-0.0801 ± 0.023
25,CCTCAAAG,-0.168 ± 0.0062

row,Sequence,PBM 8-mer E-score
1,ACACAGTG,0.0818 ± 0.048
2,AACCCCAC,0.136 ± 0.032
3,CGGTGATC,-0.15 ± 0.0077
4,CTGGGGAA,-0.125 ± 0.026
5,GTAATTAC,0.177 ± 0.0081
6,GGCTTACC,-0.108 ± 0.026
7,ATATTCAC,0.109 ± 0.072
8,CCTGGAGA,-0.136 ± 0.09
9,TCTATAAA,0.213 ± 0.036
10,GATGCCCC,-0.0212 ± 0.099
11,CAGTCTAG,-0.117 ± 0.05
12,ATCACGCA,0.00557 ± 0.0074
13,GAGCCGAA,-0.123 ± 0.12
14,GAGTGCGC,-0.0296 ± 0.0031
15,GTGCATTA,0.156 ± 0.042
16,ACCAAGAC,-0.0903 ± 0.027
17,GTATCAAA,0.167 ± 0.037
18,ATACATTC,0.2884 ± 0.0017
19,GGCCCCAC,0.0799 ± 0.062
20,AAGCGGCA,-0.0432 ± 0.047
21,CCTTTAAC,-0.0714 ± 0.012
22,GGGAGTTA,0.245 ± 0.029
23,CCACTATA,0.183 ± 0.0029
24,CACTGACA,-0.147 ± 0.062
25,AAATAACG,0.289 ± 0.022

row,Sequence,PBM 8-mer E-score
1,ACACACTA,0.158 ± 0.0088
2,ACGTGCAT,0.195 ± 0.096
3,ATATAATA,0.244 ± 0.015
4,CGCAAGAC,-0.023 ± 0.0044
5,GGAGGTGA,-0.109 ± 0.038
6,AACACGCG,0.213 ± 0.0048
7,CAAGGAGA,-0.133 ± 0.073
8,AAAAATAA,0.0898 ± 0.087
9,AGACATAT,0.249 ± 0.0045
10,AGCACATG,0.263 ± 0.026
11,AATATTAT,0.246 ± 0.036
12,AGCTACGC,0.0669 ± 0.0082
13,ACATACGA,0.237 ± 0.049
14,CCAGTATC,-0.0909 ± 0.022
15,ACATACAC,0.0759 ± 0.032
16,ACACGCGC,0.118 ± 0.046
17,AAAGCTGG,0.0243 ± 0.073
18,ATTAAGGC,0.0884 ± 0.038
19,AACTTTAA,0.0575 ± 0.063
20,AGGATGGC,-0.0191 ± 0.078
21,AATGACAA,0.179 ± 0.025
22,ATTCATTC,0.305 ± 0.013
23,AGATACCG,-0.166 ± 0.039
24,ATCACGTC,0.0413 ± 0.035
25,AAATTATA,0.301 ± 0.063

row,Sequence,PBM 8-mer E-score
1,GCGAGGGA,0.0348 ± 0.068
2,ATGTTTGA,0.176 ± 0.031
3,ATCTACTC,-0.0118 ± 0.032
4,CGAGCGAA,0.0234 ± 0.064
5,CCGAAGCC,-0.258 ± 0.035
6,AAGCTGAA,0.104 ± 0.047
7,AGTTAATA,0.138 ± 0.027
8,ATTTGTTG,0.266 ± 0.034
9,AATATGTG,0.191 ± 0.037
10,ATACTTTA,0.255 ± 0.07
11,CCCGGCGC,-0.17 ± 0.023
12,AAAACGGC,0.295 ± 0.024
13,ACACCGAA,-0.0827 ± 0.029
14,AGATGGGC,-0.0126 ± 0.1
15,ATCTAACG,0.0512 ± 0.018
16,CGGGTACC,-0.168 ± 0.059
17,ATTAATTC,0.229 ± 0.026
18,AAAAGTGG,0.159 ± 0.0062
19,AGTTCACA,0.0105 ± 0.0032
20,CCTTATGC,0.0835 ± 0.078
21,CGAACCTA,-0.123 ± 0.015
22,CCCCACAA,0.245 ± 0.013
23,ATGTACTG,0.0436 ± 0.099
24,GGAGGGGA,0.244 ± 0.028
25,GTCAATTA,0.0735 ± 0.075

row,Sequence,PBM 8-mer E-score
1,CCCGTGAG,-0.225 ± 0.016
2,CCTTCACA,0.256 ± 0.018
3,ATGGTGCG,-0.0695 ± 0.038
4,GCAGATCC,-0.0702 ± 0.063
5,CATACGTA,0.297 ± 0.012
6,AACATGTA,0.2242 ± 0.0011
7,ATAGCCGA,-0.00055 ± 0.0078
8,AGATATAG,0.174 ± 0.0033
9,ATATATTA,0.264 ± 0.012
10,CGGTCGTC,-0.18 ± 0.017
11,CAATTGGC,0.244 ± 0.016
12,CAGTAGCG,-0.205 ± 0.045
13,AATTGGGG,0.228 ± 0.06
14,CATGGGTA,0.072 ± 0.066
15,CTTTTGTA,0.0481 ± 0.15
16,AGCATGAC,0.243 ± 0.051
17,GCGTAGGA,0.112 ± 0.03
18,ATATGATA,0.2602 ± 0.0017
19,AAATGCTA,0.251 ± 0.058
20,ATAATTAC,0.297 ± 0.044
21,AGTAGAAT,0.286 ± 0.011
22,ATTAATTG,0.157 ± 0.057
23,CAAACGGC,-0.18938 ± 4.9e-05
24,ATTACAGA,-0.0244 ± 0.14
25,CTTCTTAA,0.126 ± 0.15

row,Sequence,PBM 8-mer E-score
1,CTACGTGA,-0.0272 ± 0.054
2,ATCCCCTC,0.215 ± 0.038
3,CATGCTGA,0.235 ± 0.031
4,AATTGCCG,-0.00487 ± 0.03
5,ACAGAGAA,0.129 ± 0.14
6,CGAGTAAG,0.0344 ± 0.035
7,CTGTAATA,0.134 ± 0.074
8,CTCTCTCC,-0.18 ± 0.14
9,AATTATCA,0.198 ± 0.045
10,CATGGGGA,0.124 ± 0.043
11,CGTACACG,0.134 ± 0.035
12,CTATCTTC,0.0745 ± 0.024
13,ATCCAGTG,-0.0872 ± 0.065
14,AATAAAAC,0.223 ± 0.072
15,ACGTTATA,0.204 ± 0.072
16,AACATAGG,0.0986 ± 0.084
17,TAGAGACA,-0.0515 ± 0.021
18,GGCACTGA,-0.138 ± 0.064
19,GTGTAATA,0.162 ± 0.042
20,ACTCCCCA,0.282 ± 0.067
21,ACCACATA,0.0521 ± 0.076
22,AGATGTGG,0.0241 ± 0.00082
23,ACGGGTGC,-0.0393 ± 0.032
24,CAGGCATA,0.0998 ± 0.023
25,ACGTGTCA,0.139 ± 0.031

row,Sequence,PBM 8-mer E-score
1,ACCAAGGG,-0.132 ± 0.035
2,GATGTGAA,0.177 ± 0.043
3,ACGTGGCA,0.217 ± 0.094
4,CCCGTGGC,-0.328 ± 0.013
5,GTCCCCAC,0.021 ± 0.043
6,AGTGCACA,-0.000545 ± 0.11
7,ATTTAAAC,0.329 ± 0.047
8,GCAATTGA,0.0718 ± 0.079
9,AGGCCCGA,-0.161 ± 0.0046
10,ACCCCATA,0.107 ± 0.075
11,CGACTGGC,-0.148 ± 0.052
12,ACGTTATG,0.284 ± 0.0056
13,CTATGTAA,0.00312 ± 0.013
14,AATTGTGT,0.124 ± 0.015
15,CATGAGCA,-0.0267 ± 0.017
16,CTATTATA,0.0957 ± 0.01
17,AATCACAT,0.27 ± 0.019
18,CTCAGGTC,-0.298 ± 0.018
19,CAAATGTA,0.188 ± 0.012
20,AGGAGGGG,0.269 ± 0.0072
21,TACTGCTA,0.126 ± 0.038
22,CCAGAAAA,-0.0128 ± 0.11
